Laboratory results from the supplement of paper PMC12350171.
Structures can show the parent of a compound that is named as a salt. A number with no mark means an inactive call.

How the values were obtained:
Settings in all cases: 20 µM
[1] = system: Salmonella enterica typhimurium; assay: growth AUC normalised to DMSO control (fraction of control); higher = less growth inhibition, active = hit call of the paper
Method in brief: (§1)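 Hemin and NAD were added to the medium for Haemophilus parainfluenzae. All pathogens, after two anaerobic passages, were inoculated at a starting OD578 of 0.01 into pre-reduced mGAM plates with 20 μM compound and 1% DMSO under breathable seals, and OD578 was read hourly for 24 h in three biological replicates. AUC of each growth curve was obtained with the trapezoidal rule up to the exponential-to-stationary transition and normalised to DMSO controls from the same plate.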

Shigella flexneri = assay: as above
Method in brief: as §1

Vibrio cholerae = assay: as above
Method in brief: as §1

[2] = system: Yersinia pseudotuberculosis; assay: as above
Method in brief: as §1

P. vulgatus RND KO = assay: growth AUC normalised to DMSO control (median) (fraction of control); higher = less growth inhibition, active = hit call of the paper
Method in brief: (§2)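 In 96-well plates of mGAM seeded at OD578 0.01, strains that had been passaged twice overnight without oxygen were exposed to approved-drug library compounds at 20 μM with 1% DMSO. Hourly OD578 readings were taken for 24 h in an anaerobic incubator. The trapezoidal-rule area under the curve, with curves truncated at entry into stationary phase, was expressed relative to same-plate vehicle wells as the median of three biological replicates.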

P. vulgatus WT = assay: as above
Method in brief: as §2

[3] = system: S. enterica typhimurium WT; assay: as above
Method in brief: as §2

[4] = system: S. enterica typhimurium tolC KO; assay: as above
Method in brief: as §2
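Wherever growth AUC normalised to DMSO control (median) is given: active when median AUC fell below 0.1.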

| Compound | growth AUC normalised to DMSO control [1] | growth AUC normalised to DMSO control (Shigella flexneri) | growth AUC normalised to DMSO control (Vibrio cholerae) | growth AUC normalised to DMSO control [2] | growth AUC normalised to DMSO control (P. vulgatus RND KO) | growth AUC normalised to DMSO control (P. vulgatus WT) | growth AUC normalised to DMSO control [3] | growth AUC normalised to DMSO control [4] |
| --- | --- | --- | --- | --- | --- | --- | --- | --- |
| S=c1[nH]cnc2nc[nH]c12 [Mercaptopurine] | 0.997 | 1.01 | 1 | 0.987 | 1.01 | 1 | 1 | 0.998 |
| CN[C@@H]1[C@H](O[C@H]2[C@H](O[C@H]3[C@H](O)[C@@H](O)[C@H](N=C(N)N)[C@@H](O)[C@@H]3N=C(N)N)O[C@@H](C)[C@]2(O)C=O)O[C@@H](CO)[C@H](O)[C@H]1O [Streptomycin sulfate] | 1.02 | 1.05 | 1.06 | 0.965 | 1.05 | 1.09 | 0.983 | 1 |
| Nc1nc(N)nc(-c2cc(Cl)ccc2Cl)n1 [Irsogladine maleate] | 0.998 | 1 | 0.999 | 0.995 | 0.959 | 0.977 | 0.999 | 1 |
| Cc1cc(NS(=O)(=O)c2ccc(N)cc2)no1 [Sulfamethoxazole] | 0.983 | 0.984 | 0.993 | 0.991 | 0.951 | 0.979 | 0.967 | 0.959 |
| CCN1CCN(C(=O)N[C@@H](C(=O)N[C@@H]2C(=O)N3C(C(=O)O)=C(CSc4nnnn4C)CS[C@H]23)c2ccc(O)cc2)C(=O)C1=O [Cefoperazone dihydrate] | 0.0254 (active) | 0.0208 (active) | 0.0794 (active) | 0.16 (active) | 0.00991 (active) | 0.00365 (active) | 0.144 | 0.00245 (active) |
| CN(C)CCOC(=O)COc1ccc(Cl)cc1 [Meclofenoxate hydrochloride] | 0.977 | 0.942 | 0.977 | 0.935 | 0.996 | 0.985 | 1.01 | 0.995 |
| CC(C)(C)NCC(O)COc1cccc2c1CCC(=O)N2 (configuration not stated) [Carteolol hydrochloride] | 1 | 0.985 | 0.993 | 1 | 0.945 | 0.968 | 0.998 | 0.991 |
| Cc1cc(=O)n(-c2ccccc2)n1C [Antipyrine] | 1 | 1.01 | 1.01 | 1 | 1 | 1.04 | 0.989 | 1.01 |
| Cc1cc(C)nc(NS(=O)(=O)c2ccc(N)cc2)n1 [Sulfamethazine sodium salt] | 0.985 | 0.986 | 0.982 | 1.01 | 0.996 | 0.988 | 0.992 | 1.01 |
| c1cnc(N2CCN(Cc3ccc4c(c3)OCO4)CC2)nc1 [Piribedil] | 1 | 1.03 | 0.999 | 1.01 | 1.07 | 1.09 | 0.984 | 1 |
| COc1cc(C(=O)NCc2ccc(OCCN(C)C)cc2)cc(OC)c1OC [Trimethobenzamide hydrochloride] | 1.02 | 1.01 | 1.05 | 1.02 | 1.02 | 1.05 | 0.999 | 1.01 |
| N[C@H]1CONC1=O [(S,-) Cycloserine] | 1.01 | 1.03 | 1.04 | 1.04 | 0.897 | 0.954 | 0.997 | 0.996 |
| CN(C)C(=N)NC(=N)N [Metformin hydrochloride] | 1 | 1.01 | 1.02 | 0.983 | 1.01 | 0.996 | 1 | 1 |
| Cc1ccccc1OCC(O)CO (configuration not stated) [Mephenesin] | 0.999 | 1 | 0.999 | 0.994 | 1.01 | 1.01 | 1 | 1 |
| NC1CCN(c2nc3c(cc2F)c(=O)c(C(=O)O)cn3-c2ccc(F)cc2F)C1 (configuration not stated) [Tosufloxacin hydrochloride] | 0.00626 (active) | 0.0173 (active) | 0.0443 (active) | 0.0355 (active) | 0.0157 (active) | 0.012 (active) | 0.00524 (active) | 0.00501 (active) |
| C=C1c2c(Cl)ccc(O)c2C(O)=C2C(=O)[C@]3(O)C(O)=C(C(N)=O)C(=O)[C@@H](N(C)C)[C@@H]3[C@@H](O)[C@H]12.O=C(O)c1cc(S(=O)(=O)O)ccc1O [Meclocycline sulfosalicylate] | 0.00503 (active) | 0.015 (active) | 0.0396 (active) | 0.0398 (active) | 0.0142 (active) | 0.022 (active) | 0.0103 (active) | 0.00967 (active) |
| C[C@H](N)[C@H](O)c1cccc(O)c1 [Metaraminol bitartrate] | 0.992 | 0.972 | 0.984 | 1.01 | 0.993 | 0.989 | 0.994 | 1 |
| CC(C)COCC(CN(Cc1ccccc1)c1ccccc1)N1CCCC1 (configuration not stated) [Bepridil hydrochloride] | 1 | 0.965 | 0.875 | 1.02 | 0.996 | 0.982 | 0.986 | 0.906 |
| CCN(CCCc1ccccc1)CCCc1ccccc1 [Alverine citrate salt] | 0.985 | 0.966 | 0.841 (active) | 0.971 | 1.02 | 1.03 | 1 | 0.961 |
| Cc1c(NC(=O)c2cccnc2)c(=O)n(-c2ccccc2)n1C [Nifenazone] | 0.976 | 1 | 1.01 | 1.01 | 0.997 | 1 | 1.01 | 0.996 |
| COC(=O)Nc1nc2cc(C(=O)c3ccc(F)cc3)ccc2[nH]1 [Flubendazol] | 1.02 | 0.994 | 0.993 | 0.994 | 1.04 | 1.07 | 1.01 | 1 |
| NC(=O)NC1NC(=O)NC1=O (configuration not stated) [Allantoin] | 1 | 0.996 | 1.05 | 0.989 | 0.999 | 1.01 | 0.994 | 0.998 |
| Nc1ccn([C@@H]2CS[C@H](CO)O2)c(=O)n1 [Lamivudine] | 0.98 | 0.986 | 0.995 | 1.01 | 1 | 1.02 | 1 | 0.992 |
| Nc1nc2n[nH]nc2c(=O)[nH]1 [Azaguanine-8] | 1.01 | 1.05 | 1.01 | 0.996 | 1.01 | 0.999 | 0.987 | 1.01 |
| CN(C)CCOC1=Cc2ccccc2Sc2ccc(Cl)cc21 [Zotepine] | 1.01 | 1 | 0.877 | 1 | 0.935 | 0.874 | 1.01 | 0.959 |
| Nc1ccccc1S(N)(=O)=O [o-Sulfanilamide] | 0.993 | 0.971 | 0.988 | 0.99 | 1.01 | 1.01 | 1.01 | 1 |
| COc1ccc(OC)c(C(O)CNC(=O)CN)c1 (configuration not stated) [Midodrine hydrochloride] | 0.992 | 0.99 | 1.02 | 1.02 | 1.02 | 1.02 | 1.02 | 1 |
| COc1cccc2c1C(=O)c1c(O)c3c(c(O)c1C2=O)C[C@@](O)(C(=O)CO)C[C@@H]3O[C@H]1C[C@H](N)[C@H](O)[C@H](C)O1 [Doxorubicin hydrochloride] | 0.942 (active) | 0.932 | 0.998 | 0.906 (active) | 0.948 | 0.966 | 0.986 | 0.0132 (active) |
| O=C(NC(Cc1cc(=O)[nH]c2ccccc12)C(=O)O)c1ccc(Cl)cc1 (configuration not stated) [Rebamipide] | 1 | 1.03 | 1.03 | 0.997 | 1.06 | 1.09 | 0.99 | 0.998 |
